Results published in PubChem BioAssay (NCI).
Compounds without any hit were thinned out: in the full panel of roughly 79,000, 15% have a hit. Calls of active or inactive are those of the source. Cut-off read from the data, not from the text of the source: active = growth inhibition above about 70%; inactive = the rest.

What was measured:
[1] = NCI Yeast Anticancer Drug Screen. Data for the rad52 strain (AID 147);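 note: 0% = growth of vehicle-treated control cultures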; conditions: S. cerevisiae rad52 mutant growth inhibition, active compounds read high
Procedure, shortened: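 Yeast strain carrying a DNA damage repair alteration was exposed to test compounds. Growth inhibition was measured relative to vehicle-treated controls.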

[2] = NCI Yeast Anticancer Drug Screen. Data for the wt1 strain (AID 149);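 note: 0% = growth of vehicle-treated wt1 cultures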; conditions: S. cerevisiae wt1 strain (SPY 50644) growth inhibition, active compounds read high
Procedure, shortened: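 wt1 strain grown with compound or vehicle; inhibition taken from the growth difference.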

[3] = NCI Yeast Anticancer Drug Screen. Data for the rad50EPP+ strain (AID 151);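 note: 0% = growth of vehicle-treated control cultures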; conditions: S. cerevisiae rad50 mutant strain, active compounds read high
Procedure, shortened: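 Yeast strain carrying rad50 alteration (rad50EPP+) exposed to compounds; growth inhibition measured relative to vehicle-treated controls.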

[4] = NCI Yeast Anticancer Drug Screen. Data for the mgt1 strain (AID 153); conditions: S. cerevisiae mgt1 mutant growth inhibition, active compounds read high
Procedure, shortened: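 Yeast mgt1 strain (DNA repair/cell-cycle alteration panel) exposed to compounds; growth inhibition measured relative to vehicle-treated controls.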

[5] = NCI Yeast Anticancer Drug Screen. Data for the rad50 strain (AID 155);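 note: 0% = growth of vehicle-only cultures of the same strain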; conditions: S. cerevisiae rad50 strain growth inhibition, active compounds read high
Procedure, shortened: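 DNA repair mutant yeast, compound exposure, growth read-out; inhibition is taken relative to vehicle.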

[6] = NCI Yeast Anticancer Drug Screen. Data for the mec2-1 strain (AID 157); conditions: S. cerevisiae mec2-1 strain, active compounds read high
Procedure, shortened: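 mec2-1 yeast strain, carrying an alteration in DNA damage repair or cell cycle control, was exposed to compounds; growth inhibition was measured relative to vehicle-treated controls.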

[7] = NCI Yeast Anticancer Drug Screen. Data for the rad14 strain (AID 159);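 note: 0% = growth of vehicle-treated control cultures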; conditions: S. cerevisiae rad14 strain growth inhibition, active compounds read high
Procedure, shortened: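 DNA repair-defective yeast, compound-exposed; % growth inhibition derived by comparison with vehicle-treated controls.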

[8] = NCI Yeast Anticancer Drug Screen. Data for the sgs1 mgt1 strain (AID 161);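 note: 0% = growth of cultures given vehicle only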; conditions: S. cerevisiae sgs1 mgt1 strain, active compounds read high
Procedure, shortened: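 Percent growth inhibition was derived by comparing compound-exposed mutant yeast with vehicle-exposed cultures. The strain carries alterations in DNA damage repair.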

[9] = NCI Yeast Anticancer Drug Screen. Data for the CLN2oe strain (AID 163);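 note: 0% = growth of vehicle-only control cultures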; conditions: S. cerevisiae CLN2oe strain, active compounds read high
Procedure, shortened: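 Yeast cells carrying a defined cell-cycle control alteration were exposed to test compounds. Growth inhibition was scored against vehicle-treated control cultures.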

[10] = NCI Yeast Anticancer Drug Screen. Data for the cln2 rad14 strain (AID 165);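 note: 0% = growth equal to vehicle treated cultures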; conditions: S. cerevisiae cln2 rad14 strain, active compounds read high
Procedure, shortened: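 Yeast carrying cln2 and rad14 alterations (cell cycle control and DNA damage repair) were exposed to compounds. Growth inhibition was measured against vehicle-treated controls.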

[11] = NCI Yeast Anticancer Drug Screen. Data for the bub3 strain (AID 167); conditions: S. cerevisiae bub3 mutant strain, active compounds read high
Procedure, shortened: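 In this screen, a yeast mutant lacking normal mitotic checkpoint function is challenged with compound. Relative growth versus vehicle gives the inhibition value.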

[12] = NCI Yeast Anticancer Drug Screen. Data for the wt2 strain (AID 169);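 note: 0% = growth of vehicle-treated yeast cultures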; conditions: S. cerevisiae wt2 strain growth inhibition, active compounds read high
Procedure, shortened: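 Yeast cells were exposed to test compounds, and growth inhibition was measured relative to vehicle-treated controls.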

[13] = NCI Yeast Anticancer Drug Screen. Data for the mlh1 strain (AID 171);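 note: 0% = growth of vehicle-treated control cultures of the same strain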; conditions: S. cerevisiae mlh1 strain growth inhibition, active compounds read high
Procedure, shortened: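 Yeast carrying a defined genetic alteration in DNA damage repair or cell cycle control were exposed to test compounds. Growth inhibition was measured relative to vehicle-treated controls.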

[14] = NCI Yeast Anticancer Drug Screen. Data for the mlh1 rad18 strain (AID 175); conditions: S. cerevisiae mlh1 rad18 strain growth inhibition, active compounds read high
Procedure, shortened: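 Growth inhibition of the yeast strain was measured after compound exposure and expressed relative to vehicle-treated controls. The strain carries defined defects in DNA damage repair.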

[15] = NCI Yeast Anticancer Drug Screen. Data for the rad18 strain (AID 177); conditions: S. cerevisiae rad18 mutant growth inhibition, active compounds read high
Procedure, shortened: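 Yeast carrying a defined DNA damage repair alteration were exposed to compounds. Growth inhibition was expressed relative to vehicle-treated controls.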

[16] = at 5.0 µM (retest, dose inferred, filed as 0.5)
[17] = at 50.0 µM (retest, dose inferred, filed as 5.0)

Measured: growth inhibition

CCOC(=O)[C@]1(Br)CC[C@@]1(Br)C(=O)OCC
inactive: [1]; at 1.2 µM -78% | [1]; at 3.7 µM -24% | [1]; at 11.0 µM 31% | [2]; at 1.2 µM -44% | [2]; at 3.7 µM -33% | [2]; at 11.0 µM -3% | [3]; at 1.2 µM -13% | [3]; at 3.7 µM -6% | [3]; at 11.0 µM 29% | [4]; at 1.2 µM -23% | [4]; at 3.7 µM -23% | [4]; at 11.0 µM 23% | [5]; at 1.2 µM -8% | [5]; at 3.7 µM 7% | [5]; [16] 26% | [5]; at 11.0 µM 23% | [5]; [17] 67% | [6]; at 1.2 µM -38% | [6]; at 3.7 µM -25% | [6]; [16] 29% | [6]; at 11.0 µM 27% | [7]; at 1.2 µM -53% | [7]; at 3.7 µM -31% | [7]; at 11.0 µM 14% | [8]; [16] -7% | [8]; [17] -36% | [9]; at 1.2 µM -3% | [9]; at 3.7 µM 15% | [9]; at 11.0 µM 15% | [10]; [16] -7% | [10]; [17] -76% | [11]; at 1.2 µM -38% | [11]; at 3.7 µM -44% | [11]; [16] 2% | [11]; at 11.0 µM -19% | [11]; [17] -38% | [12]; at 1.2 µM -67% | [12]; at 3.7 µM -48% | [12]; at 11.0 µM 6% | [13]; at 1.2 µM -37% | [13]; at 3.7 µM -29% | [13]; at 11.0 µM 35% | [14]; [16] 57% | [15]; at 1.2 µM -58% | [15]; at 3.7 µM -43% | [15]; at 11.0 µM 8%
active: [1]; at 33.0 µM 95% | [1]; at 100.0 µM 97% | [2]; at 33.0 µM 98% | [2]; at 100.0 µM 99% | [3]; at 33.0 µM 75% | [3]; at 100.0 µM 94% | [4]; at 33.0 µM 96% | [4]; at 100.0 µM 100% | [5]; at 33.0 µM 94% | [5]; at 50.0 µM 89% | [5]; at 100.0 µM 98% | [6]; at 33.0 µM 97% | [6]; [17] 80% | [6]; at 50.0 µM 93.1% | [6]; at 100.0 µM 99% | [7]; at 33.0 µM 94% | [7]; at 100.0 µM 99% | [8]; at 50.0 µM 91.8% | [9]; at 33.0 µM 91% | [9]; at 100.0 µM 99% | [10]; at 50.0 µM 87.3% | [11]; at 33.0 µM 81% | [11]; at 50.0 µM 91.4% | [11]; at 100.0 µM 96% | [12]; at 33.0 µM 98% | [12]; at 100.0 µM 100% | [13]; at 33.0 µM 97% | [13]; at 100.0 µM 99% | [14]; [17] 93% | [14]; at 50.0 µM 91% | [15]; at 33.0 µM 93% | [15]; at 100.0 µM 99%
